Results taken from PubChem BioAssay (Tox21).
Results filed as inconclusive are left out. Activity calls are given as the source filed them. Unless noted, calls follow the shape of the dose curve; as a rule, active = well fitted curve in the direction sought with a large enough effect in the repeat runs; inconclusive = weak or mixed curves; inactive = no such curve, though single readings can be large; an effect the other way counts as inactive or inconclusive.

What was measured:
[1] = qHTS assay to identify small molecule agonists of the vitamin D receptor (VDR) signaling pathway - cell viability counter screen (AID 743224); also: series mostly up to about 63 µM; % is scaled to controls: 0 for no effect and ±100 for the full control effect; nearly all actives have a fitted effect of over 50% in size
Summary of the method: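 Luminescence from CellTiter-Glo, read after 30 min at room temperature, reports viability of VDR-bla cells treated with compounds for 16 h at 37C in the wells used for the beta-lactamase FRET read.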

[2] = qHTS assay to identify small molecule antagonists of the vitamin D receptor (VDR) signaling pathway - cell viability counter screen (AID 743225); also: % is scaled to controls: 0 for no effect and ±100 for the full control effect; nearly all actives have a fitted effect of over 50% in size
Summary of the method: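 Viability counter screen run in the same wells as the beta-lactamase reporter assay: HEK 293T VDR-UAS-bla cells, 16 h compound exposure at 37C with 3 nM (final) 1-alpha,25-dihydroxyvitamin D3. CellTiter-Glo luminescence, 30 min, room temperature.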

[3] = qHTS assay to identify small molecule agonists of the NFkB signaling pathway (AID 1159509; active = well fitted curve in the direction sought with a large enough effect in the signal ratio in the repeat runs, not every such curve was filed as active; the % refers to the signal ratio; also: series mostly up to about 61 µM; % is scaled to controls: 0 for no effect and ±100 for the full control effect)
Summary of the method: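 NFkB-bla ME-180 cells with a beta-lactamase reporter under an NF-kB response element were plated overnight, treated with compounds in DMSO for 5 hr at 37 C, then loaded with FRET substrate for 1.5 hr at room temperature.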

[4] = qHTS assay to identify small molecule agonists of the NFkB signaling pathway - cell viability counter screen (AID 1159515; calls by dose curve; also: series mostly up to about 61 µM; % is scaled to controls: 0 for no effect and ±100 for the full control effect; nearly all actives have a fitted effect of over 55% in size)
Summary of the method: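 Luminescence from CellTiter-Glo (30 min, room temperature) gives viability, measured in the same wells as the beta-lactamase reporter read. Cells were NFkB-bla ME-180, 2,000 per well, treated 5 hr with compounds.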

[5] = qHTS assay to identify small molecule agonists of the endoplasmic reticulum stress response signaling pathway (AID 1159516; active = well fitted activation curve with a large enough effect in the signal ratio in the repeat runs, not every such curve was filed as active; the % refers to the signal ratio; also: % is scaled to controls: 0 for no effect and ±100 for the full control effect)
Summary of the method: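 Read-out is beta-lactamase cleavage of a FRET substrate (405 nm excitation; 460 and 530 nm emissions) in ESRE-bla HeLa cells after a 5 hr compound exposure at 37 C. Substrate incubation ran 2 hr at room temperature.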

[6] = qHTS assay to identify small molecule agonists of the endoplasmic reticulum stress response signaling pathway - cell viability counter screen (AID 1159517; calls by dose curve;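 also: HeLa cells carrying an ER stress response element beta-lactamase reporter; series mostly up to about 61 µM; % is scaled to controls: 0 for no effect and ±100 for the full control effect; nearly all actives have a fitted effect of over 50% in size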)
Summary of the method: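 Counter-screen wells were identical to the reporter wells. Cells were plated at 1,500 per well and dosed for 5 hr, then read for luminescence 30 min after CellTiter-Glo addition.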

[7] = qHTS assay to identify small molecule antagonists of the retinoid-related orphan receptor gamma (ROR-gamma) signaling pathway - cell viability counter screen (AID 1159520); also: % is scaled to controls: 0 for no effect and ±100 for the full control effect; nearly all actives have a fitted effect of over 50% in size
Summary of the method: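 Tet-on ROR gamma CHO cells were given compounds for 2 hr, then doxycycline hyclate at 1 uM final, and incubated 16 hr at 37 C. Viability was measured as ATP content by CellTiter-Glo luminescence.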

[8] = molecular target: Nuclear receptor ROR-gamma (Homo sapiens) (UniProt P51449); experiment: qHTS assay to identify small molecule antagonists of the retinoid-related orphan receptor gamma (ROR-gamma) signaling pathway (AID 1159521)
Summary of the method: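 Luminescence readout (ONE-Glo, 30 min RT) after 16 h doxycycline induction; loss of signal scored as antagonism. CHO cells with TET-inducible RORγ and RORE-LUC reporter; compounds added 2 h before 1 uM final doxycycline.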

[9] = qHTS assay to identify small molecule agonists of the AP-1 signaling pathway - cell viability counter screen (AID 1159525; calls by dose curve; also: nearly all actives have a fitted effect of over 55% in size)
Summary of the method: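 AP-1-bla ME-180 cells in Opti-MEM with 0.5% dialyzed FBS, compound exposure 5 h at 37 C in 15-point titration. Viability read in the same wells as ATP content by CellTiter-Glo luminescence, normalised to tetra-n-octylammonium bromide and DMSO controls.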

[10] = qHTS assay to identify small molecule agonists of the AP-1 signaling pathway (AID 1159526; calls by dose curve; also: % is scaled to controls: 0 for no effect and ±100 for the full control effect)
[11] = qHTS assay to identify small molecule agonists of the RXR signaling pathway - cell viability counter screen (AID 1159529)
Summary of the method: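 Luminescence from CellTiter-Glo (30 min, RT) measured viability in the same wells as the beta-lactamase reporter readout. Cells: GeneBLAzer RXR-alpha HEK 293T, 2% charcoal-stripped FBS. Compound exposure 16 hr, 37 C.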

[12] = qHTS assay to identify small molecule antagonists of the retinoid acid receptor (RAR) signaling pathway - cell viability counter screen (AID 1159551); also: % is scaled to controls: 0 for no effect and ±100 for the full control effect; nearly all actives have a fitted effect of over 35% in size
Summary of the method: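 Luminescent ATP quantitation (CellTiter-Glo) gave cell viability in C3RL4 cells exposed to test chemicals for 6 h at 37 C alongside 1 uM final retinol.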

[13] = molecular target: Retinoic acid receptor RXR-alpha (Homo sapiens) (UniProt P19793); experiment: qHTS assay to identify small molecule agonists of the RXR signaling pathway (AID 1159527; calls by dose curve; also: % is scaled to controls: 0 for no effect and ±100 for the full control effect; nearly all actives have a fitted effect of over 35% in size)
Summary of the method: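 Agonist mode; 9-cis retinoic acid positive control. HEK 293T UAS-bla reporter cells, 2% charcoal-stripped FBS, 16 hr compound exposure at 37 C/5% CO2. LiveBLAzer B/G FRET substrate 2 hr RT; ex 405, em 460/530 nm.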

[14] = qHTS assay to identify small molecule antagonists of the retinoic acid receptor (RAR) signaling pathway (AID 1159552)
Summary of the method: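 Luminescence from a RARE luciferase reporter in C3RL4 cells served as read-out. Cells received compounds together with 1 uM final retinol and incubated 6 hr at 37 C before detection reagent was added for 30 min at room temperature.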

[15] = qHTS assay to identify small molecule agonists of the retinoic acid receptor (RAR) signaling pathway (AID 1159553); also: potency is read from the fitted curve at half-maximal effect; as to activation: % is scaled to controls: 0 for no effect and ±100 for the full control effect
Summary of the method: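 Luminescence from a RARE-driven luciferase reporter in C3RL4 cells served as the read-out, measured after 30 min with detection reagent at room temperature. Compounds in DMSO were applied for 6 hr at 37 C following overnight seeding.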

Chain of Retinoic acid receptor RXR-alpha (Homo sapiens) (P19793 whole entry, looked up): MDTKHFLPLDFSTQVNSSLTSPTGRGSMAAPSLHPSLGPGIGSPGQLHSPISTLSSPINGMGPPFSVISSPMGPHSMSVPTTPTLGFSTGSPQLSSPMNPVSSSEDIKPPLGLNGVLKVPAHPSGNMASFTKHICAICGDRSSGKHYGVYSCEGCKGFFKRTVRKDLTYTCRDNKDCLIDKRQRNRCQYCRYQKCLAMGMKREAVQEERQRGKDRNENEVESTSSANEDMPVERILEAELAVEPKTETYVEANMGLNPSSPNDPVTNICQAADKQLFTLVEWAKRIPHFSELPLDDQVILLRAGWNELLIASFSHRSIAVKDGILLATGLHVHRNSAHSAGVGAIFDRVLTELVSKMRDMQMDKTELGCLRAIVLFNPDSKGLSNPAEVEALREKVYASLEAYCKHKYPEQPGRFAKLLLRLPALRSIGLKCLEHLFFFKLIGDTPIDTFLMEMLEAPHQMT

C=CC(O)CCCCC (stereo not given)
inactive: outcome [1] | outcome [2] | outcome [3] | outcome [4] | outcome [5] | outcome [6] | Potency [7] | Potency [8] | outcome [9] | Potency [10] | Potency [11] | outcome [12]

O=S(=O)(O)c1cc(Cl)c(Cl)cc1Cl
inactive: outcome [1] | outcome [3] | outcome [4] | outcome [5] | outcome [6] | Potency [7] | Potency [8] | outcome [9] | Potency [10] | outcome [12]

O=C(OC1C[C@H]2CC[C@@H](C1)[N+]21CCCC1)C(O)(c1ccccc1)c1ccccc1 (stereo not given in full)
inactive: outcome [1] | outcome [2] | outcome [3] | outcome [4] | outcome [5] | outcome [6] | Potency [7] | Potency [8] | outcome [9] | outcome [13] | Potency [11] | outcome [12] | outcome [14] | Potency [15]

O=C1CCCN1CCO
inactive: outcome [1] | outcome [2] | outcome [3] | outcome [4] | outcome [5] | outcome [6] | Potency [7] | Potency [8] | outcome [9] | Potency [10] | outcome [12]

COc1cc(CNC(=O)CCCC/C=C/C(C)C)ccc1O
inactive: outcome [1] | outcome [2] | outcome [3] | outcome [4] | outcome [5] | outcome [6] | Potency [7] | Potency [8] | outcome [9] | Potency [10] | outcome [12] | outcome [14]

O=[N+]([O-])c1ccc(Cl)cc1Cl
inactive: outcome [1] | outcome [2] | outcome [3] | outcome [4] | outcome [5] | outcome [6] | Potency [7] | Potency [8] | Potency [10] | Potency [11] | outcome [12] | outcome [14] | Potency [15]

O=C(Cl)c1ccc(F)c(Cl)c1
inactive: outcome [1] | outcome [2] | outcome [3] | outcome [4] | outcome [5] | outcome [6] | Potency [7] | Potency [8] | outcome [9] | Potency [10] | outcome [12] | Potency [15]

Cc1c(N=C=O)cccc1N=C=O
inactive: outcome [1] | outcome [2] | outcome [3] | outcome [4] | outcome [5] | outcome [6] | Potency [7] | Potency [8] | Potency [10] | Potency [11] | outcome [12] | outcome [14] | Potency [15]

CCOc1ccc2c(c1)C(C)CC(C)(C)N2 (stereo not given)
inactive: outcome [1] | outcome [2] | outcome [3] | outcome [4] | outcome [5] | outcome [6] | Potency [7] | Potency [8] | Potency [10] | Potency [11] | outcome [12] | outcome [14]
active: Potency [15] 54.5 µM

CC1(COc2ccc(CC3SC(=O)NC3=O)cc2)CCCCC1 (stereo not given)
inactive: outcome [1] | outcome [2] | outcome [3] | outcome [4] | outcome [5] | outcome [6] | Potency [7] | Potency [8] | outcome [9] | Potency [10] | outcome [12]

CC(C)=CCC[C@H](C)CCO
inactive: outcome [1] | outcome [2] | outcome [3] | outcome [4] | outcome [5] | outcome [6] | Potency [7] | Potency [8] | outcome [9] | Potency [10] | outcome [14] | Potency [15]

O=C(c1ccco1)N1CCNCC1
inactive: outcome [1] | outcome [2] | outcome [3] | outcome [4] | outcome [5] | outcome [6] | Potency [7] | Potency [8] | outcome [9] | outcome [13] | Potency [11] | outcome [12] | outcome [14] | Potency [15]

Cc1cccc(C)c1NC(=O)CN1CCCC1
inactive: outcome [1] | outcome [2] | outcome [3] | outcome [4] | outcome [5] | outcome [6] | Potency [7] | Potency [8] | outcome [9] | outcome [13] | Potency [11] | outcome [12] | outcome [14]

CC(COc1ccccc1)NC(C)C(O)c1ccc(O)cc1 (stereo not given)
inactive: outcome [2] | outcome [3] | outcome [4] | outcome [5] | outcome [6] | Potency [7] | Potency [8] | outcome [9] | outcome [13] | Potency [11] | outcome [12] | outcome [14]

O=C(O)c1ccc2c(c1)nc(C(=O)NC1CCN(C3CC3)CC1)n2Cc1cc(-c2ccc(Cl)s2)on1
inactive: outcome [1] | outcome [2] | outcome [3] | outcome [4] | outcome [5] | outcome [6] | activity, negative = cytotoxicity [7] -12.3% [at 19 µM] | activity change, negative = inhibition [8] -14.3% [at 19 µM] | viability change, negative = cytotoxic [9] 0.765% [at 15.8 µM] | activation [10] -0.694% [at 15.8 µM] | activity change, negative = cytotoxicity [12] 0.727% [at 19 µM]

CC(C)CCCCCCCOC(=O)c1ccc(C(=O)OCCCCCCCC(C)C)c(C(=O)OCCCCCCCC(C)C)c1
inactive: outcome [1] | outcome [2] | outcome [3] | outcome [4] | outcome [5] | outcome [6] | Potency [7] | Potency [8] | outcome [9] | Potency [10] | outcome [12]

CC1(C)C(=O)NC(=O)N1CO
inactive: outcome [1] | outcome [2] | outcome [3] | outcome [4] | outcome [5] | outcome [6] | Potency [7] | Potency [8] | outcome [9] | Potency [10] | outcome [12]

O=C(O)c1ccc(O)c(O)c1
inactive: outcome [1] | outcome [2] | outcome [3] | outcome [4] | outcome [5] | outcome [6] | Potency [7] | Potency [8] | Potency [10] | Potency [11] | outcome [12] | outcome [14] | Potency [15]

NCCOCCOCCN
inactive: outcome [1] | outcome [2] | outcome [3] | outcome [4] | outcome [5] | outcome [6] | Potency [7] | Potency [8] | outcome [9] | Potency [10] | outcome [12]

CC(Cc1ccccc1)(NC(=O)CN)c1ccccc1 (stereo not given)
inactive: outcome [1] | outcome [2] | outcome [3] | outcome [4] | outcome [5] | outcome [6] | Potency [7] | Potency [8] | outcome [9] | outcome [13] | Potency [11] | outcome [12] | outcome [14] | Potency [15]

CCCCCCCCOCCCN
inactive: outcome [3] | outcome [4] | outcome [5] | outcome [6] | Potency [7] | Potency [8] | outcome [9] | outcome [13] | Potency [11] | outcome [12] | outcome [14] | Potency [15]
